Results on one sequence are retold here after publication PMC7862700, “An all-to-all approach to the identification of sequence-specific readers for epigenetic DNA modifications on cytosine”.

What all share (assay): DAPPL (digital affinity profiling via proximity ligation, sequencing); 10 mM Tris-HCl pH 7.5, 50 mM NaCl, 1 mM DTT, 4% glycerol, room temperature, 30 min; GST-TFs on glutathione beads, 16-mer random dsDNA library, 0.1% formaldehyde crosslink after washing; high values mean tight binding
Holding throughout (conditions): protein: recombinant; tags: N-terminal GST; dsDNA, one strand shown

One experiment addresses T1, GABPA (Homo sapiens, UniProt Q06546 1-454).
T1 sequence: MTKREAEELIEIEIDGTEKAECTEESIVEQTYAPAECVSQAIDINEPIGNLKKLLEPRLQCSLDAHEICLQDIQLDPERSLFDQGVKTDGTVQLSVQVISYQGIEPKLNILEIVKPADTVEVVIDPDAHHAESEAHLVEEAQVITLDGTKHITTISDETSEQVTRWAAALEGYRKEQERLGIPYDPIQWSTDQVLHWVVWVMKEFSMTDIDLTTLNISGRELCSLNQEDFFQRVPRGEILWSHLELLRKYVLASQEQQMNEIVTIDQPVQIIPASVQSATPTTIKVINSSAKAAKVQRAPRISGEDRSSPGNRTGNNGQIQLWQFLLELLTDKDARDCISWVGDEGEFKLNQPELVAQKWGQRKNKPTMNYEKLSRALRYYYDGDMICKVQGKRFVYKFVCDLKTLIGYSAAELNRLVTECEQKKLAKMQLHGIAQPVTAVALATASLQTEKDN
An outline of the steps:
(§1)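 The binding signal reported is, for every hexamer, its read frequency for a factor over its read frequency for the tag-only sample. Reads came from pools of yeast-expressed, GST-fused human transcription factors on glutathione beads, barcoded with DNA and mixed with that sample, which were incubated with 200 nmole of a random double-stranded 16-mer DNA library in Tris/NaCl/DTT/glycerol buffer at room temperature for 30 min. After washing, the pools were crosslinked with 0.1% formaldehyde, proximity-ligated with BsaI/T4 ligase for 1 h at 37 °C, PCR-amplified and sequenced on an Illumina NextSeq500.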

A further experiment has as its target T2, ERG (Homo sapiens, UniProt P11308 1-479).
T2 sequence: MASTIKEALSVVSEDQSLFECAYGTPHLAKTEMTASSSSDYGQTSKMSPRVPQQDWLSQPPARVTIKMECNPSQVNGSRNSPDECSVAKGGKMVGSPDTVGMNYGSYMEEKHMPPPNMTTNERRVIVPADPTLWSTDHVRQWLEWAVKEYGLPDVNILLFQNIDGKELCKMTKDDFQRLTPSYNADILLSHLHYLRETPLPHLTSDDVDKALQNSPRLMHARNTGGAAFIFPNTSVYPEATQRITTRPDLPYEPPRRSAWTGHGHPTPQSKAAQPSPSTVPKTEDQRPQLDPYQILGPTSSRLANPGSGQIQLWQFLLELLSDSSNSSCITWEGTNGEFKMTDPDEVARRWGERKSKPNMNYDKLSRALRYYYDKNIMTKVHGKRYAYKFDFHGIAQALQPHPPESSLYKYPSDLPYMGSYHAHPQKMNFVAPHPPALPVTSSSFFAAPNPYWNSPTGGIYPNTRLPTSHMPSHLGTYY
An outline of the steps:
as §1

The next experiment addresses ELF1 (Homo sapiens, UniProt P32519 1-619). An outline of the steps:
as §1

Another experiment addresses T3, EHF (Homo sapiens, UniProt Q9NZC4 1-300).
T3 sequence: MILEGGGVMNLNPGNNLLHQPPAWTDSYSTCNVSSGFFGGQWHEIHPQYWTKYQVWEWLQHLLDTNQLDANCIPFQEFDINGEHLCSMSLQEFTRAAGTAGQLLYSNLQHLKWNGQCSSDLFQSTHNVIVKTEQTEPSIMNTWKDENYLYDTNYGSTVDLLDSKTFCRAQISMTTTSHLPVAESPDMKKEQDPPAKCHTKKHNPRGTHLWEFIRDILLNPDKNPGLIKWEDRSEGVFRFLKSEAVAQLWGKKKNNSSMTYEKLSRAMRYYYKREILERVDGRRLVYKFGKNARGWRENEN
Put shortly:
as §1

For another experiment, the target named is SPIB (Homo sapiens, UniProt Q01892 1-262). Put shortly:
as §1

For the next experiment, the target named is T4, FEV (Homo sapiens, UniProt Q99581 1-238).
T4 sequence: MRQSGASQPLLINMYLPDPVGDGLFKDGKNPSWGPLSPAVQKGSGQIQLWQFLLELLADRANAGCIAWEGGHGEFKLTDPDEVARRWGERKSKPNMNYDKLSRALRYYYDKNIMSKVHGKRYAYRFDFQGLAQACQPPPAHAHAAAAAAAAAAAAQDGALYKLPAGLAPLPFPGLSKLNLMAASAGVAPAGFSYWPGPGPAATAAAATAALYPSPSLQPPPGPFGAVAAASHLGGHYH
An outline of the steps:
as §1

A further experiment deals with ETV5 (Homo sapiens, UniProt P41161 1-510). Put shortly:
as §1

The next experiment concerns the target ELF4 (Homo sapiens, UniProt Q99607 1-663). Put shortly:
as §1

In a further experiment the target is T5, ELK4 (Homo sapiens, UniProt P28324-2 1-405).
T5 sequence: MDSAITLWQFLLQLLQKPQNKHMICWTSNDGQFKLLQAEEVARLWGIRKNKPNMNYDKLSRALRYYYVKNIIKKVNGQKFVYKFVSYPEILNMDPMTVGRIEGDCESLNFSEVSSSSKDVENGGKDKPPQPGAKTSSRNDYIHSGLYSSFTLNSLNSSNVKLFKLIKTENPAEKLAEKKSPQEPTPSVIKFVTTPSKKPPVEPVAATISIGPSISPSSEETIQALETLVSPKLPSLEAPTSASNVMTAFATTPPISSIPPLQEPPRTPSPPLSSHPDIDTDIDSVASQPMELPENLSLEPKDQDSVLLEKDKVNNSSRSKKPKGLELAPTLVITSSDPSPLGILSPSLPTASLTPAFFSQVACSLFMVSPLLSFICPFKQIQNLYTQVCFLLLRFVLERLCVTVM
Put shortly: as §1

The next experiment has as its target T6, ETV2 (Homo sapiens, UniProt O00321 1-342).
T6 sequence: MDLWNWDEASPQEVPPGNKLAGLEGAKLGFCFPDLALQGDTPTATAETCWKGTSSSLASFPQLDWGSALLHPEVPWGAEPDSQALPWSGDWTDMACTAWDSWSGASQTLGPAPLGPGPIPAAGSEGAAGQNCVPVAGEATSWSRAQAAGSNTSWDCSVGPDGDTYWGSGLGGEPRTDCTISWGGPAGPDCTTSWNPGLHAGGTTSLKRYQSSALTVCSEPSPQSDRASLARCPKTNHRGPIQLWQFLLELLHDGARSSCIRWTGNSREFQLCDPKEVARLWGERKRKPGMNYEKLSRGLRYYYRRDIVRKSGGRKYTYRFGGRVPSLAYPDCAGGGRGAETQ
An outline of the steps: as §1

Another experiment has as its target T7, ELF3 (Homo sapiens, UniProt P78545 1-371).
T7 sequence: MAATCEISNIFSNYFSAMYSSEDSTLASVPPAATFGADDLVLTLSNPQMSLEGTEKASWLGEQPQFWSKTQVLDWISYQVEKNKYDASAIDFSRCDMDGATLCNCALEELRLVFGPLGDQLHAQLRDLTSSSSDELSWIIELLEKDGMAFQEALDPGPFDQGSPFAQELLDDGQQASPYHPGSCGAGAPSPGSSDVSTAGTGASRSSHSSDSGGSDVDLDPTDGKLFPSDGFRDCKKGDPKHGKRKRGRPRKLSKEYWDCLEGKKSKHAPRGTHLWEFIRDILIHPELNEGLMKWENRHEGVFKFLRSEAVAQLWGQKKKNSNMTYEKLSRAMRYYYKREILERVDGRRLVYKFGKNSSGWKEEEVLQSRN
Put shortly:
as §1

The target in a further experiment is ETV1 (Homo sapiens, UniProt P50549 1-477). Put shortly:
as §1

A further experiment has as its target T8, ERF (Homo sapiens, UniProt P50548 1-548).
T8 sequence: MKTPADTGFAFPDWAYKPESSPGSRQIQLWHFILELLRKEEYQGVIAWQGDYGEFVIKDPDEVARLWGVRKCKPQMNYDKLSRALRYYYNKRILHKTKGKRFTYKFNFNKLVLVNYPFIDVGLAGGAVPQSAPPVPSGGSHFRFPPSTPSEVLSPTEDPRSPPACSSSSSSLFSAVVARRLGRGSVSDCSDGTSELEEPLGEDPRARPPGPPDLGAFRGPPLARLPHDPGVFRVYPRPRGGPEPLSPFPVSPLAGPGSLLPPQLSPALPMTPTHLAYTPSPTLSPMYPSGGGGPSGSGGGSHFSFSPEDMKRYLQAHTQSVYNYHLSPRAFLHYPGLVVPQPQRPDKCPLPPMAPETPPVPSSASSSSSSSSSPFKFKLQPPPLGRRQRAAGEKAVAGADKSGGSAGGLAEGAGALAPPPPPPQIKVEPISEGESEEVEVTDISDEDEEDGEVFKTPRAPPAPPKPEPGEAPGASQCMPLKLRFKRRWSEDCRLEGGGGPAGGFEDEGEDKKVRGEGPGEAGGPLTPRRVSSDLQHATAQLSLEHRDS
Put shortly: as §1

The target in another experiment is T9, ETV3L (Homo sapiens, UniProt Q6ZN32 1-361).
T9 sequence: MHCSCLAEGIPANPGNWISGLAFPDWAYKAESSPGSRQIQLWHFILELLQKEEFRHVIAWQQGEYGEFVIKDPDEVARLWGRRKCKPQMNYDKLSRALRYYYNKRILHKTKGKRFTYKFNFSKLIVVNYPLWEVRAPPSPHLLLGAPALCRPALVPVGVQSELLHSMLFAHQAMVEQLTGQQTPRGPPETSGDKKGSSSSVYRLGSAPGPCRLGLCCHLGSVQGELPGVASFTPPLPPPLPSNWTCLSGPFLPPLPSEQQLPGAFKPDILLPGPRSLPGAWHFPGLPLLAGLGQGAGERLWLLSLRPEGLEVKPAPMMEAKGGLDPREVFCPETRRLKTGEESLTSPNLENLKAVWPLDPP
An outline of the steps:
as §1

For a further experiment, the target named is T10, SPDEF (Homo sapiens, UniProt O95238 1-335).
T10 sequence: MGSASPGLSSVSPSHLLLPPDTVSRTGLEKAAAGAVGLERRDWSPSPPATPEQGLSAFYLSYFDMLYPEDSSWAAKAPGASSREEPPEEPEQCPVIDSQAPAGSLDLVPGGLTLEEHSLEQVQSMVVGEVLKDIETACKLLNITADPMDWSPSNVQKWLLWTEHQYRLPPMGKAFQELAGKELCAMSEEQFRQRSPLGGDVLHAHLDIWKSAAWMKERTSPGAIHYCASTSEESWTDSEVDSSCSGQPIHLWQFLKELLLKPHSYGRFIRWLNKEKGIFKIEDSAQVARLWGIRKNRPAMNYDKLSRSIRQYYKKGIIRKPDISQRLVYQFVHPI
Put shortly:
as §1

In another experiment the target is T11, ETV7 (Homo sapiens, UniProt Q9Y603 1-341).
T11 sequence: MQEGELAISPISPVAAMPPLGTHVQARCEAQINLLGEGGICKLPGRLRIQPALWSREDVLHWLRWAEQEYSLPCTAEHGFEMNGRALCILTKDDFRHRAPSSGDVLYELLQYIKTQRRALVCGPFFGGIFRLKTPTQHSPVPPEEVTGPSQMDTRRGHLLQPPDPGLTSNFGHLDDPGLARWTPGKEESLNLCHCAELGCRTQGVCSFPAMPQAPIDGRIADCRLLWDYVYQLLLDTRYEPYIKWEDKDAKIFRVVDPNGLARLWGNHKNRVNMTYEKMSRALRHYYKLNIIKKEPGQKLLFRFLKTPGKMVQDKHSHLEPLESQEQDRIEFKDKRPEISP
Put shortly:
as §1

The target of a further experiment is ETV6 (Homo sapiens, UniProt P41212 1-452). Put shortly:
as §1

Sequence of ELF4 (Q99607 whole entry): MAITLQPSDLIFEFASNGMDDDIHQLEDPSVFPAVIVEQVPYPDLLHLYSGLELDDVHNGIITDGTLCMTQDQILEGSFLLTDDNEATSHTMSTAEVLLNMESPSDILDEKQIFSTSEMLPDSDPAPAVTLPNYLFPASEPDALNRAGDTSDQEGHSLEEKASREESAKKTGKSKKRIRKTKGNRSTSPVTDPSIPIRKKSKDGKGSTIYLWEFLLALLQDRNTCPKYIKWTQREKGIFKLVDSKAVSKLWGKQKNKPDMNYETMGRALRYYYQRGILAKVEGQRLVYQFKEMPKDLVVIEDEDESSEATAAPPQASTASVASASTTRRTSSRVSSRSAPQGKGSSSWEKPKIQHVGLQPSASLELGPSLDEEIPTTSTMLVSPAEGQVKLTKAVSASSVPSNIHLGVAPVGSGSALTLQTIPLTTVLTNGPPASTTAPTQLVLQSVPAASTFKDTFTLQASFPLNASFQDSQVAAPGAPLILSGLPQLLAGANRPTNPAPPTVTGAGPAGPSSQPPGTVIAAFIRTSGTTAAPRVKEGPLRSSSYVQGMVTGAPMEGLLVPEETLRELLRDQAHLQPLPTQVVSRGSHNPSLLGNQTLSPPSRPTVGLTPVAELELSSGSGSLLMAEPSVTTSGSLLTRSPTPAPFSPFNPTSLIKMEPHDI
Sequence of ETV1 (P50549 whole entry): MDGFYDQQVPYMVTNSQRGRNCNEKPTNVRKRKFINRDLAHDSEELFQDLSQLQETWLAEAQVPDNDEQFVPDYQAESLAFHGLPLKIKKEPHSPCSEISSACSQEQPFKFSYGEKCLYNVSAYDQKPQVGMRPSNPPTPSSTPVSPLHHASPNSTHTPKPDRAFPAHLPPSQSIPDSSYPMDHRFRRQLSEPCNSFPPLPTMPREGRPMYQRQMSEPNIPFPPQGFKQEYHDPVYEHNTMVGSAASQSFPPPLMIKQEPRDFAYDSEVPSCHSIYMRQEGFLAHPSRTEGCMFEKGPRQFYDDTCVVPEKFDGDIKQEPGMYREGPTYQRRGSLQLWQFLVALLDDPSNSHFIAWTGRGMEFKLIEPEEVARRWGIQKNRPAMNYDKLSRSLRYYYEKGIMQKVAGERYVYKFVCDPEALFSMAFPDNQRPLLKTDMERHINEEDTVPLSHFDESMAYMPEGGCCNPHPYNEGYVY
Sequence of SPIB (Q01892 whole entry): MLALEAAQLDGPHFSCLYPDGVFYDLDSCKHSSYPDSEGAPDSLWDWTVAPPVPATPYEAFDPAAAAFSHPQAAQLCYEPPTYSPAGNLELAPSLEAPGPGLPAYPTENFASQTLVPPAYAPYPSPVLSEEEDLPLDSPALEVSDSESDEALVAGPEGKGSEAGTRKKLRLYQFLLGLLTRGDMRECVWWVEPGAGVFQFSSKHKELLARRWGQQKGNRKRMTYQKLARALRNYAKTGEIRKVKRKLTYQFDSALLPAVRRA
Sequence of ETV6 (P41212 whole entry): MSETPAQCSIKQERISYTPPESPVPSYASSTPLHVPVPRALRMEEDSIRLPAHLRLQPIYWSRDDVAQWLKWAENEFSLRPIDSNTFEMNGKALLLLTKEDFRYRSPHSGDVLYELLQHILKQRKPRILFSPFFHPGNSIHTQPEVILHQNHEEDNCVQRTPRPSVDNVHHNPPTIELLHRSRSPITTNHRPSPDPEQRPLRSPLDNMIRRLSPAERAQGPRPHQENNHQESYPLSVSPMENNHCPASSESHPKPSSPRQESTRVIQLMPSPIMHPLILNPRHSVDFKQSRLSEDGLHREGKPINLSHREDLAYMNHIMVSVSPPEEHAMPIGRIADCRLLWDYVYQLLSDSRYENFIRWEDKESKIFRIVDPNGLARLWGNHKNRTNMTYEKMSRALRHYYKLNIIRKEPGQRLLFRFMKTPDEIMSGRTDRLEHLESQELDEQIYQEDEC
Sequence of ETV5 (P41161 whole entry): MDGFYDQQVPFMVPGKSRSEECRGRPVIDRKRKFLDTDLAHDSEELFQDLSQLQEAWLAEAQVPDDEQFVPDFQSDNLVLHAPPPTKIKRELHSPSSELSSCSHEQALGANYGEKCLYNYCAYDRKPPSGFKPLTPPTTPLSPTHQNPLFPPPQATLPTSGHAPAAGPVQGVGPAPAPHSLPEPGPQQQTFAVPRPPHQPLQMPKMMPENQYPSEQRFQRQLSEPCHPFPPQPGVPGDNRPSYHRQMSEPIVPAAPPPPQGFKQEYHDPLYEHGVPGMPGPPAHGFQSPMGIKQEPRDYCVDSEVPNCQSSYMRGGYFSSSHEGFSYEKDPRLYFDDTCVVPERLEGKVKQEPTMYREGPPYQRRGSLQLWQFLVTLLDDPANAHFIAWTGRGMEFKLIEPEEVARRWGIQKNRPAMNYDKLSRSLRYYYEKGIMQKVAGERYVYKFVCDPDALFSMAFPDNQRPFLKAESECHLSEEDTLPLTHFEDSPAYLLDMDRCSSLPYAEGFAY
Sequence of ELF1 (P32519 whole entry): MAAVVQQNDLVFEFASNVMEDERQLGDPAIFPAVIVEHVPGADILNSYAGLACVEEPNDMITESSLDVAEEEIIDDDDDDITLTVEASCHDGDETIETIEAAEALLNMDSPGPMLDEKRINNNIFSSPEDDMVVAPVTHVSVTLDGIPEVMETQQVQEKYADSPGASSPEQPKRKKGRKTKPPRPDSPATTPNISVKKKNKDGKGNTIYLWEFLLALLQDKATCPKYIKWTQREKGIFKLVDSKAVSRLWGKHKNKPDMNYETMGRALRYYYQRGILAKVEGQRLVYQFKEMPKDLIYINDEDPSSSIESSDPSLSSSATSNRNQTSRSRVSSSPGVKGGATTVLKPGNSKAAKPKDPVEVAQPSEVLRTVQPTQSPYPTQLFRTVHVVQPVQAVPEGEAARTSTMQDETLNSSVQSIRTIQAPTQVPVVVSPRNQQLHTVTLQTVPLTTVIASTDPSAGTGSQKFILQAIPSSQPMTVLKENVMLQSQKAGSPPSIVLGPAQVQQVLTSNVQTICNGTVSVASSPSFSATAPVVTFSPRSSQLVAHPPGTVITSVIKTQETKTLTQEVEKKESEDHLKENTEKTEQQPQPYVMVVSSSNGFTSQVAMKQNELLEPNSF

Consider CATAAT, for which the binding signal is 1.01 fold enrichment (6-mer frequency, TF over GST control) with GABPA; 1.1 fold enrichment (6-mer frequency, TF over GST control) with ERG; 1.02 fold enrichment (6-mer frequency, TF over GST control) with ELF1; 1.13 fold enrichment (6-mer frequency, TF over GST control) with EHF; 1.04 fold enrichment (6-mer frequency, TF over GST control) with SPIB; 1.01 fold enrichment (6-mer frequency, TF over GST control) with FEV. For the same sequence, the binding signal with ETV5 is 1.09 fold enrichment (6-mer frequency, TF over GST control); with ELF4 it was 1.01 fold enrichment (6-mer frequency, TF over GST control); in the experiment with ELK4, 1.03 fold enrichment (6-mer frequency, TF over GST control); with ETV2, 1 fold enrichment (6-mer frequency, TF over GST control); with ELF3, 1.01 fold enrichment (6-mer frequency, TF over GST control); with ETV1, 1.05 fold enrichment (6-mer frequency, TF over GST control). In addition, the binding signal in the experiment with ERF is 1.02 fold enrichment (6-mer frequency, TF over GST control); with ETV3L, 1.01 fold enrichment (6-mer frequency, TF over GST control); with SPDEF it was 1 fold enrichment (6-mer frequency, TF over GST control); in the experiment with ETV7 it was 1.02 fold enrichment (6-mer frequency, TF over GST control); with ETV6, 1.07 fold enrichment (6-mer frequency, TF over GST control).
